Sampled rows, rich in hits. Any-hit rate of the full collection: about 4.6%.
Tau fluor counter: counter-screen for tau fibril formation inhibitors | tau K18 P301L Alexa594 fluorescence, heparin fibrillization | Potency, µM (titrated, usually from 57.7 µM) | 280,000 tested, 0.93% active; further: nearly all actives have a fitted effect of over 55% in size
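Human K18 P301L tau (15 uM unlabeled plus 0.24 uM Alexa 594-labeled, final) in 100 mM sodium acetate pH 7 was mixed with compound and 20 uM heparin and incubated 6 hr at 37 C.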
Tau fibril FP: inhibitors of human tau fibril formation | 280,000 tested, 0.39% active | P10636 | Potency, µM (highest dose often 57.7 µM), usual class: inhibitors | K18 P301L tau heparin fibrillization, Alexa594 FP, 6 h; further: nearly all actives have a fitted effect of over 55% in size
Target sequence (P10636 561-689 P618L limits assumed): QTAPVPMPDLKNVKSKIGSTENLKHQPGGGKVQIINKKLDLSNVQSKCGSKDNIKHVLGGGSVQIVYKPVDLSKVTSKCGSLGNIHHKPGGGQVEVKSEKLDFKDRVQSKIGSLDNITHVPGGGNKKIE
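Heparin (20 uM) drove fibril formation of recombinant tau K18 P301L, 15 uM unlabeled with 0.24 uM Alexa 594 label, for 6 hr at 37 C in 100 mM sodium acetate pH 7. Fluorescence polarization (555/632 nm) read 1 hr after 30 uM ThT.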
TRb SRC2 PPI: TRbeta-SRC2 interaction inhibition | TRbeta-SRC2 peptide binding, fluorescence polarization; receptor liganded with 1 µM T3 | Potency, µM (top dose mostly 106 µM), hits mostly inhibitors | 280,000 tested, 0.065% active | AID 1469; further: nearly all actives have a fitted effect of over 50% in size
Target sequence (P10828 whole entry, looked up): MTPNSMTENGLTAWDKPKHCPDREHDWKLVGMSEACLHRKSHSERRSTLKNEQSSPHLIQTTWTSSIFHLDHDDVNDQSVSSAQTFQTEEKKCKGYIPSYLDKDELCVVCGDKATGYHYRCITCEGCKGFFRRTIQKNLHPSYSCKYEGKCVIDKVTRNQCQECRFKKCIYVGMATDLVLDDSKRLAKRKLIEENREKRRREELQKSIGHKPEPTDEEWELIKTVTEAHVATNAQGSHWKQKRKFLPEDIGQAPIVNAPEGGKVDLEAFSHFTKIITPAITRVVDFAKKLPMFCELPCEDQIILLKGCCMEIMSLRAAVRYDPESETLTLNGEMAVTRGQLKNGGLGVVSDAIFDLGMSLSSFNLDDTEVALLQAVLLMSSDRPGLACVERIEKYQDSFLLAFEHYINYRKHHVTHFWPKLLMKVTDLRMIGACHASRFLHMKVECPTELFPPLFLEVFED
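Compounds were added to 0.6 uM TRb ligand-binding domain and 20 nM Texas Red-labeled SRC2 peptide in Tris buffer containing 1 uM T3, incubated 5 hr at ambient temperature, then read by fluorescence polarization.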
PNC inhibitor: blocks assembly of the perinucleolar compartment. PC3M PTB-GFP, PNC prevalence imaging, 16 h; active compounds read low. activity change (PNC), negative = inhibition, % at 10 µM. 140,000 tested, 3.1% active;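 active means readout at or below -70, meaning at least 70% loss of cells showing the perinucleolar compartment, a nuclear body marking cancer cells; inconclusive means readout between -30 and a set limit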
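Compounds are pinned in duplicate onto adhered PC3M cells stably expressing GFP-tagged PTB and incubated 16 h at 37 C. Cells are then fixed, nuclei stained with Hoechst, and PNC-positive cells counted.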
TexasRed fluor: Texas Red fluorescence interference in TRb-SRC2 counter-screen; Potency, µM (series often up to 106 µM); 280,000 tested, 0.29% active; TRb/SRC2 Texas Red total fluorescence interference; active means well fitted curve in either direction with a large enough effect; inconclusive means small, poorly fitted or top-dose-only effect
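Human TRβ ligand-binding domain (0.6 uM) and Texas Red SRC2 peptide (20 nM) in Tris buffer with 1 uM T3 and 5% DMSO were incubated with pinned compound for 5 hr at ambient temperature. Total fluorescence was computed as S + 2P (555/632 nm).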
Tau ThT inhib: tau fibrillization inhibition (ThT binding); P10636; Potency, µM (titrated, usually from 57.4 µM), actives largely listed as inhibitors; 270,000 tested, 2.1% active; recombinant tau K18 P301L, heparin-induced fibrillization, ThT fluorescence; AID 1460; further: nearly all actives have a fitted effect of over 55% in size
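ThT emission at 510 nm, taken 1 hr after adding 30 uM dye, quantifies aggregates formed when 20 uM heparin acts on human tau K18 P301L for 6 hr at 37 C.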
Numbers stand for hits; – = inactive; ? = inconclusive; · = not tested or not shown; ! = not confirmed by another sample; [ ] = remark or other dose. Unless noted, the call rests on the fitted dose curve; in most records, active means well fitted curve in the direction sought with a large enough effect; inconclusive means small, poorly fitted or top-dose-only effect, or another doubt; inactive means no such curve, though single readings can be large; an effect the other way counts as inactive or inconclusive.

SMILES	Tau fluor counter	Tau fibril FP	TRb SRC2 PPI	PNC inhibitor	TexasRed fluor	Tau ThT inhib
COc1ccc(CCNC(=O)c2ccncc2)cc1OC	–	–	–	–	–	–
COc1ccccc1NC(=O)N1CCC(C(=O)c2ccc(F)cc2)CC1	–	–	–	–	–	–
Cc1ccccc1NC(=O)c1ccc([N+](=O)[O-])o1	–	–	–	·	–	–
CCCC(CCC)C(=O)Nc1ccncc1	–	–	–	–	–	–
Cc1nn(-c2ccccn2)c2c1C(=O)C(Br)CC2 (stereo not drawn)	?	3.2µM	?	·	–	2.8µM
Cn1nc([N+](=O)[O-])c(C(C#N)c2nc3ccccc3n2C)c(Cl)c1=O (stereo not drawn)	?	–	–	–	–	15.8µM
O=C(CNC(=O)c1ccco1)NCC(=O)OC(C(=O)c1ccccc1)c1ccc(Cl)cc1 (stereo not drawn)	–	–	–	-100	–	–
O=C(Cn1nc(Cl)nc1Cl)c1cc2ccccc2oc1=O	–	–	–	?	–	?
CCOC(=O)NC1(C(F)(F)F)N=C(c2ccccc2)NC1=O (stereo not drawn)	–	–	–	?	–	–
Cc1cccc(C(=O)n2nc(-c3cccnc3)nc2NCc2ccccc2)c1	?	–	–	·	0.0089µM[quencher]	?
Cc1ccsc1C1NC(=O)c2c(sc3c2CCCC3)N1 (stereo not drawn)	–	?	–	–	–	3.2µM
O=C(NCc1ccc(Cl)cc1)c1cccc(NC(=O)c2ccccc2)c1	?	–	–	-100.0	–	–
CC(C)C(NC(=O)C(Cc1ccc(O)cc1)NC(=O)C(NC(=O)C(F)(F)F)C(C)C)C(=O)O (stereo not drawn)	–	–	–	·	–	–
COc1cc(CN2CCCC(CCC(=O)NCc3ccc(C)o3)C2)cc2c1OCO2 (stereo not drawn)	–	–	–	·	–	–
CCCC(=O)NCc1ccc2c(c1)cc(C)n2C	–	–	–	–	–	–
O=C1NC(=O)c2cc(Nc3ccccc3)c(Nc3ccccc3)cc21	14µM[quencher]	–	–	·	–	14µM
C[N+]1=C(/C=C/Nc2ccccc2Cl)C(C)(C)c2ccccc21	?	?	?	?	44.7µM[fluorescent]	28.2µM
Cc1ccc(C(=O)Nc2cccc(C(F)(F)F)c2)cc1Nc1ccccn1	?	–	–	·	–	–
CCOC(=O)N1CCN(C(=O)C(CC(C)C)NC(=O)C2CCCCC2)CC1 (stereo not drawn)	–	–	–	–	–	–
COC(=O)C1=C(C(=O)OC)SC(=C2C(=S)C(C)(C)N(C(=O)C3CC3)c3ccccc32)S1	?	?	–	–	–	2.5µM
Cc1ccc(P(=O)(CSC(=N)N)c2ccc(C)cc2)cc1	–	?	–	–	–	12.6µM
O=[N+]([O-])c1ccc(/C=N/n2cnc3ccccc32)s1	25.1µM[quencher]	–	–	–	–	14.1µM
O=C(CCNc1ccccc1)c1cccc([N+](=O)[O-])c1	–	–	–	–	–	–
O=[N+]([O-])c1cc(-c2cnc3ccccc3n2)ccc1Oc1ccc(Br)cc1	?	–	–	-106.0	–	?
O=C1CCC/C(=N/Nc2ccc(Cl)cc2)C1	?	?	–	·	–	25µM
SMILES	Tau fluor counter	Tau fibril FP	TRb SRC2 PPI	PNC inhibitor	TexasRed fluor	Tau ThT inhib
COc1ccc2nc(NC3=NCCC3)sc2c1	–	–	–	–	–	–
Cc1c(C(=O)O)oc2ccc(S(=O)(=O)NC3CCCCCCC3)cc12	–	–	–	-113	–	–
O=C(N/N=C1/CC2C=CCC12)c1ccc(Br)o1 (stereo not drawn)	–	–	–	–	–	–
COc1ccc2c(c1OC)C(=O)OC2Nn1cncn1 (stereo not drawn)	–	–	–	-93.8	–	–
O=C(OCC(=O)c1c[nH]c2ccccc12)c1ccc([N+](=O)[O-])s1	–	–	–	·	–	–
COc1cccc(Nc2ncccc2C(=O)Nc2ccccc2)c1	?	?	–	-80	–	–
CC(C)(O)C1=NOC(c2ccccc2)C1 (stereo not drawn)	–	–	–	–	–	–
COC(=O)c1ccc2c(c1)NC(=O)C(N1CCCCC1)S2 (stereo not drawn)	–	–	–	–	–	–
NC(=O)c1nn(-c2ccccc2)c(=O)cc1O	–	–	–	–	–	–
CN1C(=O)c2ccc(C(=O)NCc3ccccc3)cc2C1=O	–	–	–	-92.4	–	–
CCOc1ccc(C(=O)Nc2cccc(-c3cc4ccccc4oc3=O)c2)cc1[N+](=O)[O-]	?	?	–	?	–	–
CN1CCSc2ccc(C(=O)Nc3cccc(F)c3)cc21	22µM[quencher]	?	–	·	–	?
COc1ccc(-n2c(Cc3cccn3C)nnc2SCC(=O)Nc2ccccc2F)cc1	–	–	–	-108	–	–
CC1=C(CCC(=O)O)c2cc3nc(cc4[nH]c(cc5[nH]c(cc1n2)c(C)c5C(C)O)c(C)c4C(C)O)C(C)=C3CCC(=O)O (stereo not drawn)	–	?	35.5µM	·	44.7µM[fluorescent]	?
C=CCn1c(=NC(=O)c2ccco2)sc2cc(C(=O)OC)ccc21	–	–	–	?	–	?
CN1C=C/C(=C\c2cc[n+](C)c3ccccc23)c2ccccc21	?	?	–	·	–	14.1µM
COc1ccc2oc(C(=O)C3CC3)c(N)c2c1	–	–	–	–	–	?
COc1ccc(Nc2nc(-c3cccc([N+](=O)[O-])c3)nc3ccccc23)cc1	3.5µM[quencher]	?	–	?	–	?
Cc1cc(C)nc(-n2nc(C)cc2NC(=O)CNC2CCCCC2)n1	–	–	–	–	–	–
Cc1cc(C)nc(SCc2cn3c(C)cccc3n2)n1	–	–	–	·	–	–
Cc1ccccc1N(CC(=O)NC1CCCC1)C(=O)C1(C)CC(=O)N=C2C=CC=CN21 (stereo not drawn)	–	–	–	-116	–	–
COc1ccc2c(c1)-c1nc(NC(=O)c3ccco3)sc1CC2	?	–	–	–	–	?
CCOC(=O)C1=C(C)OC(N)=C(C#N)C1c1cc(OC)c2c(c1)OCO2 (stereo not drawn)	–	–	–	?	–	–
Clc1cc(Cl)c(OCc2nc(-c3ccccn3)no2)cc1Cl	–	–	–	–	–	?
Cc1ccc(/C=c2/sc3nnc(-c4ccccc4Cl)n3c2=O)o1	–	–	–	?	–	?
